Inconclusive results are not listed. A number with no mark means an inactive call. Calls of active or inactive are those of the source. The call rests on the fitted dose curve; in most records, active means well fitted curve in the direction sought with a large enough effect; inconclusive means small, poorly fitted or top-dose-only effect, or another doubt; inactive means no such curve, though single readings can be large; an effect the other way counts as inactive or inconclusive.
Columns and labels:
[1] = Quantitative highthroughput screen to assess conditional lethalithy of SEM cells grown in RPMI1640 with dialyzed fetal bovine serum (RPMI+ds) (AID 1963884); further: nearly all actives have a fitted effect of over 35% in size; further: potency means the concentration at half of the fitted maximal effect;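 on viability: series mostly up to about 46 µM; 100% = DMSO control wells and 0% = empty wells without cells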
Summary of the method: (§1)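 Each medium arm—HPLM with 10% dialyzed FBS, or RPMI1640 with 5 mM glucose and 10% untreated or dialyzed FBS—was screened against an 11-point, 3-fold compound titration for 48 h at 37 °C, with CellTiter-Glo luminescence as endpoint.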

[2] = Quantitative highthroughput screen to assess conditional lethalithy of NOMO1 cells grown in RPMI1640 with dialyzed fetal bovine serum (RPMI+ds) (AID 1963877);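 further: series mostly up to about 46 µM; 100% = DMSO control wells and 0% = empty wells; nearly all actives have a fitted effect of over 30% in size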
Summary of the method: as §1

[3] = Quantitative highthroughput screen to assess conditional lethalithy of P12 Ichikawa cells grown in Human Plasma-Like Medium with dialyzed fetal bovine serum (HPLM+ds) (AID 1963879); details: Potency: viability; further: nearly all actives have a fitted effect of over 35% in size; further: potency means the concentration at half of the fitted maximal effect; on viability: series mostly up to about 46 µM
Summary of the method: as §1

[4] = Quantitative highthroughput screen to assess conditional lethalithy of P12 Ichikawa cells grown in RPMI1640 with untreated serum (RPMI+s) (AID 1963881); details: Potency: viability; further: nearly all actives have a fitted effect of over 35% in size; further: potency means the concentration at half of the fitted maximal effect;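 on viability: series mostly up to about 46 µM; 100% = DMSO wells and 0% = empty wells without cells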
Summary of the method: as §1

[5] = Quantitative highthroughput screen to assess conditional lethalithy of SEM cells grown in Human Plasma-Like Medium with dialyzed fetal bovine serum (HPLM+ds) (AID 1963882); further: nearly all actives have a fitted effect of over 35% in size; further: potency means the concentration at half of the fitted maximal effect; on viability: series mostly up to about 46 µM
Summary of the method: as §1

[6] = Quantitative highthroughput screen to assess conditional lethalithy of P12 Ichikawa cells grown in RPMI1640 with dialyzed fetal bovine serum (RPMI+ds) (AID 1963880); details: Potency: P12-Ichikawa viability
Summary of the method: as §1

[7] = Cellular viability qHTS for adrenocortical cancer (ACC) cell line SW-13 (AID 1963989); details: SW-13 ACC cells viability, CellTiter-Glo, 48 h; activity (max response): stronger effect = lower value;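 further: cells grown in serum-free medium with ITS supplement; on the % scale 0 is the no-effect control and ±100 the full control effect; nearly all actives have a fitted effect of over 65% in size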
Summary of the method: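 48 h treatment, SW-13 in ITS/DMEM serum-free; doses up to 46 uM; readout CellTiter-Glo luminescence; curve fit four-parameter logistic.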

[8] = Quantitative highthroughput screen to assess conditional lethalithy of NOMO1 cells grown in Human Plasma-Like Medium with dialyzed fetal bovine serum (HPLM+ds) (AID 1963878)
Summary of the method: as §1

Compound: C=CCON=C(C[C@H]1O[C@@H]2O[C@]3(C)CC[C@@H]4[C@H](C)CC[C@@H]([C@H]1C)[C@@]24OO3)[C@H]1O[C@@H]2O[C@]3(C)CC[C@H]4[C@H](C)CC[C@@H]([C@@H]1C)[C@@]24OO3
- Potency [1]: 935 nM (active)

Compound: C[C@]12COC(=O)C[C@@H]1CC[C@@H]1[C@H]2CC[C@@]2(C)[C@H]1CC[C@]2(C)O
- Potency [2]: inactive
- Potency [3]: inactive
- Potency [4]: inactive
- Potency [5]: inactive
- Potency [1]: inactive

Compound: O=[N+]([O-])c1ncc[nH]1
- Potency [2]: inactive
- Potency [4]: inactive
- Potency [5]: inactive

Compound: CC(=O)O[C@@]12CO[C@H]1C[C@H](O)[C@@]1(C)C(=O)[C@H](O)C3=C(C)[C@@H](O)C[C@@](O)([C@@H](OC(=O)c4ccccc4)[C@@H]21)C3(C)C
- Potency [6]: 11800 nM (active)
- Potency [4]: 9350 nM (active)

Compound: C[C@]12CC[C@H]3[C@@H](CC=C4C[C@@H](O)CC[C@@]43C)[C@@H]1CC[C@@H]2O
- activity (max response) [7]: 5.93%

Compound: CC(C)(O)C=CC(=O)[C@](C)(O)[C@H]1[C@H](O)C[C@]2(C)[C@@H]3CC=C4[C@@H](C=C(O)C(=O)C4(C)C)[C@]3(C)C(=O)C[C@@]12C
- Potency [3]: 166 nM (active)
- Potency [6]: 166 nM (active)
- Potency [1]: 66.2 nM (active)

Compound: C[C@@H]1[C@@H](CC(C[C@H]2O[C@@H]3O[C@]4(C)CC[C@@H]5[C@H](C)CC[C@@H]([C@H]2C)[C@@]35OO4)C[S+](=O)([O-])c2ccc(COC(=O)N(C)C)cc2)O[C@@H]2O[C@]3(C)CC[C@H]4[C@H](C)CC[C@@H]1[C@@]24OO3 (some centres undefined)
- Potency [8]: 418 nM (active)
- Potency [3]: 3320 nM (active)
- Potency [5]: 743 nM (active)
- Potency [1]: 418 nM (active)

Reference: PubChem BioAssay (NCATS)
